From PubChem BioAssay (NCATS) come the findings set out here.

The target of experiment [1] is M-phase phosphoprotein 8 (Homo sapiens) (UniProt Q99549). As to the kind of experiment: qHTS Validation Assay for Inhibitors for MPP8 Chromodomain Interactions with Methylated Histone Tails (AID 488949). Further: nearly all actives have a fitted effect of over 55% in size. Further: potency means the concentration at half of the fitted maximal effect. The essentials: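 AlphaScreen read-out: streptavidin donor and nickel chelate acceptor beads (final 10 ug/mL), 30 min in the dark at RT. Complex of 50 nM MPP8 and 50 nM b-H3(1-18)K9me3 peptide had been exposed to compounds for 30 min beforehand.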

Experiment [2] concerns the target Chromobox protein homolog 1 (Homo sapiens) (UniProt P83916). Description: qHTS Validation Assay for Inhibitors of HP1-beta Chromodomain Interactions with Methylated Histone Tails (AID 488953).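 Further: loss of AlphaScreen luminescence from HP1-beta binding biotinylated H3K9me3 peptide; series mostly up to about 110 µM; on the % scale 0 is the no-effect control and ±100 the full control effect; nearly all actives have a fitted effect of over 50% in size.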 In short, it runs like this: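 HP1-beta (50 nM) preformed 30 min with biotinylated H3(1-18)K9me3 peptide (50 nM) in PBS pH 7.4, 0.01% Tween-20. Compounds added for 30 min at room temperature. Complex disruption read by AlphaScreen with streptavidin donor/nickel chelate acceptor beads (10 ug/mL each).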

Experiment [3] concerns the target Methanococcus maripaludis chaperonin (MmCpn) (UniProt Q6LX38). As to the kind of experiment: High-Throughput Screening for Modulators of Cytosolic Chaperonin Activity: MmCpn Primary Screen (AID 488978). Further: 0% is about no effect. In short, it runs like this: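 ADP formation read by HTRF Transcreener, 665/590 nm emission after 320 nm excitation. Enzyme: archaeal chaperonin at 50 nM final; substrate ATP 30 uM final; 10 min, 37C, after 5 min compound preincubation at RT.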

Experiment [4] concerns the target Transient receptor potential cation channel subfamily V member 1 (Homo sapiens) (UniProt Q8NER1). Description: HTS Assay for Compounds that Act as Enhancers of the Vanilloid Receptor 1 (AID 488979). Further: 0% is about no effect. The essentials:
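Calcium influx kinetics via Fluo-8 (480/520 nm) in TRPV1-expressing cells, 2000/well cultured overnight at 35.5C. Compound-alone read 3 min (agonist phase), followed by EC20 capsaicin challenge for 2 min (enhancer phase).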

The target in experiment [5] is Thyrotropin receptor (Homo sapiens) (UniProt P16473). As to the kind of experiment: qHTS Assay for Antagonists of the Thyroid Stimulating Hormone Receptor (AID 488980). Further: series mostly up to about 58 µM; 0% is about no effect. The essentials: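 TSHR-HEK293 cells; 70 uM RO 20-1724 PDE inhibitor; compound + EC80 TSH (4 nM final); anti-cAMP cryptate antibody/cAMP-d2 in lysis buffer, 30 min RT; HTRF 665/620 nm read.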
In general terms: In qHTS, concentration-response curves come from the screen itself.

The target in experiment [6] is D(1A) dopamine receptor (Homo sapiens) (UniProt P21728). Description: HTS Assay for Allosteric Agonists of the Human D1 Dopamine Receptor: Primary Screen for Agonists (AID 488981). Further: 0% is about no effect. In short, it runs like this: (§1)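 Calcium flux in an inducible, force-coupled HEK293 Trex D1 line (overnight at 30 C): agonist mode is the 180 s kinetic read after compound; potentiator mode is the following 180 s read after dopamine at EC20.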

The target is the same in experiment [7]. As to the kind of experiment: HTS Assay for Allosteric Agonists of the Human D1 Dopamine Receptor: Primary Screen for Potentiators (AID 488982). Further: 0% is about no effect. In short, it runs like this:
as §1

Experiment [8] in a line: Validation screen for small molecules that induce genotoxicity in human embryonic kidney (HEK293T) cells expressing luciferase-tagged ELG1 (AID 493106). Further: 0% is about no effect. The essentials:
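HEK293T cells expressing luciferase-tagged ELG1, 2,000 cells/well, exposed to compound 16 hr at 37 °C, 5% CO2. Luciferase read after ONE-Glo, 30 min at room temperature; increased signal indicates genetic stress.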

In experiment [9] the target is ATPase family AAA domain-containing protein 5 (Homo sapiens) (UniProt Q96QE3). Description: Validation screen for small molecules that inhibit ELG1-dependent DNA repair in human embryonic kidney (HEK293T) cells expressing luciferase-tagged ELG1 (AID 493107).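 Further: cells co-treated with the DNA-damaging agent 5-fluorouridine alongside compound; series mostly up to about 46 µM; on the % scale 0 is the no-effect control and ±100 the full control effect; inhibitors lower the ELG1-luciferase luminescence signal; nearly all actives have a fitted effect of over 70% in size.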 The essentials: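 HEK293T cells expressing luciferase-tagged ELG1, 2,000 per well, treated with 5-fluorouridine plus compound for 16 h at 37 C. ONE-Glo luminescence after 30 min at room temperature reports ELG1 reporter level.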

Experiment [10] has as its target Thyrotropin-releasing hormone receptor (Homo sapiens) (UniProt P34981). Description: qHTS for Small Molecule Agonists and Allosteric Enhancers of Human TRH Receptor: Validation Screen for Agonists (AID 493127;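 active means calcium activation more than 3 SD above the typical response in the agonist read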; further: 0% is about no effect). The note with it: TRH receptor agonist cell assay; at 2 µM; stronger effect = higher value. The essentials: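 TRHR cells loaded with fluo-8 calcium dye; FDSS kinetic fluorescence (Ex 480/Em 530) read at 1 s/cycle after 23 nL compound addition. Agonist-mode calcium response recorded before the 10 nM TRH (EC20) addition.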

Experiment [11] can be described thus: Nrf2 qHTS screen for inhibitors: Validation (AID 493153; active means well fitted inhibition curve with a large enough effect in the main read-out, with a control signal flat, not every such curve was filed as active). The note with it: viability change: measured here: cytotoxicity max response. In short, it runs like this:
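A549 cells carrying ARE-firefly luciferase reporter, 5000 cells/well in 5% FBS OPTI-MEM, treated with compound over a concentration series for 18-24 h at 37 C. Luciferase luminescence gave Nrf2 activity; CellTiter-Fluor fluorescence gave viability.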

For experiment [12], the target named is Galactokinase (Homo sapiens) (UniProt P51570). As to the kind of experiment: qHTS Validation Assay for Inhibitors of Human Galactokinase (GALK) (AID 493189). Further: 0% is about no effect. The essentials: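 Luminescence from leftover ATP (Kinase-Glo Plus, 10 min) served as read-out after a 1 h room-temperature reaction of 5 nM GALK, 100 uM galactose and 35 uM ATP at pH8.0.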
A short description of experiment [13]: Validation screen for small molecules that induce DNA re-replication in SW480 colon adenocarcinoma cells (AID 504364). Further: 0% is about no effect. In short, it runs like this:
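SW480 cells (250/well) exposed 48 h at 37 C, 5% CO2, then Hoechst-stained 40 min. Nuclear DNA content imaged by fluorescence scanning (405 nm excitation, 500-530 nm emission); re-replication scored as increased nuclei with elevated intensity.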

Experiment [14] has as its target Peptidyl-prolyl cis-trans isomerase NIMA-interacting 1 (Homo sapiens) (UniProt Q13526). As to the kind of experiment: qHTS Validation Assay to Find Inhibitors of Pin1 (AID 504536; active means well fitted inhibition curve with a large enough effect in the polarisation, with a control signal flat, not every such curve was filed as active; the % refers to the polarisation;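 further: 0% = full Pin1 enzyme wells and -100% = no-enzyme wells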). In short, it runs like this:
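Fluorescence polarization competition: compounds (titration) displace HiFluor-488-labeled Pin1-1b peptide from Pin1 (0.3 uM final) in pH 7.5 HEPES buffer with DTT, 10 min at room temperature; %Activity normalized to no-enzyme wells, curves fitted.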

Experiment [15] addresses Phosphoglycerate kinase, glycosomal (Trypanosoma brucei brucei) (UniProt P07378). As to the kind of experiment: qHTS Validation Assay to Find Inhibitors of Phosphoglycerate Kinase (AID 504547).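 Further: control wells lack PGK and mark full inhibition.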 In short, it runs like this: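 Inhibition of the enzyme is judged by a Kinase-Glo Plus luminescent signal following a one-hour incubation at room temperature. Because 1,3-BPG is unstable, it is made in situ by GAPDH at 100nM final; no-PGK wells define the baseline.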

Experiment [16] addresses phosphoglycerate mutase (Leishmania major) (UniProt Q4Q090). Description: qHTS Validation Assay to Find Inhibitors of Phosphoglycerate Mutase (AID 504548). Further: series mostly up to about 58 µM; on the % scale 0 is the no-effect control and ±100 the full control effect. In short, it runs like this:
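Lm PGAM at 1.25 nM final with substrate in 100 mM TEA pH 7.6, 5 mM MgCl2, 0.01% Tween-20; 45 min at room temperature. Kinase-GloPlus added, 10 min, end-point luminescence read.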

Experiment [17] is described as follows: Inducers of the Endoplasmic Reticulum Stress Response (ERSR) in human glioma: Validation (AID 504836). Further: 0% is about no effect. The essentials:
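ERSR induction read as luciferase luminescence (Bright-Glo, 10 min at room temperature) in stably transfected human U87-MG glioma cells exposed to compounds for 16 h, using GRP78 as sensor.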

Experiment [18] deals with ATP-dependent 6-phosphofructokinase (Trypanosoma brucei brucei) (UniProt O15648). Description: qHTS Assay to Find Inhibitors of T. brucei phosphofructokinase: hit validation (AID 492961).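 Further: luminescence reports ADP formed as PFK phosphorylates fructose-6-phosphate with ATP; series mostly up to about 51 µM; on the % scale 0 is the no-effect control and ±100 the full control effect.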 In short, it runs like this: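 ADP-Glo luminescence read-out of ADP formed by 1.25 nM PFK from 0.1 mM ATP and 0.5 mM F6P (TEA pH 8.0, 45 min, RT). Compounds titrated; activity normalized to no-enzyme and full-enzyme controls.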

The target in experiment [19] is D(1A) dopamine receptor (Homo sapiens) (UniProt P21728). Description: HTS Assay for Allosteric Agonists of the Human D1 Dopamine Receptor: Primary Screen for Antagonists (AID 488983).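 Further: calcium flux response to an EC80 dopamine challenge measured with no-wash dye; on the % scale 0 is the no-effect control and ±100 the full control effect; nearly all actives have a fitted effect of over 65% in size.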 The essentials: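 Tetracycline-induced HEK293 T-REx D1 line, force-coupled to calcium flux, read with no-wash calcium dye. Compound added after 10 s baseline, read 180 s for agonism, then EC80 dopamine added and read a further 180 s.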

Records with an inconclusive call do not appear. The source made the active and inactive calls. Unless noted, the call rests on the fitted dose curve; in most records, active means well fitted curve in the direction sought with a large enough effect; inconclusive means small, poorly fitted or top-dose-only effect, or another doubt; inactive means no such curve, though single readings can be large; an effect the other way counts as inactive or inconclusive.

Thyrotropin receptor (Homo sapiens), sequence (P16473 whole entry, looked up): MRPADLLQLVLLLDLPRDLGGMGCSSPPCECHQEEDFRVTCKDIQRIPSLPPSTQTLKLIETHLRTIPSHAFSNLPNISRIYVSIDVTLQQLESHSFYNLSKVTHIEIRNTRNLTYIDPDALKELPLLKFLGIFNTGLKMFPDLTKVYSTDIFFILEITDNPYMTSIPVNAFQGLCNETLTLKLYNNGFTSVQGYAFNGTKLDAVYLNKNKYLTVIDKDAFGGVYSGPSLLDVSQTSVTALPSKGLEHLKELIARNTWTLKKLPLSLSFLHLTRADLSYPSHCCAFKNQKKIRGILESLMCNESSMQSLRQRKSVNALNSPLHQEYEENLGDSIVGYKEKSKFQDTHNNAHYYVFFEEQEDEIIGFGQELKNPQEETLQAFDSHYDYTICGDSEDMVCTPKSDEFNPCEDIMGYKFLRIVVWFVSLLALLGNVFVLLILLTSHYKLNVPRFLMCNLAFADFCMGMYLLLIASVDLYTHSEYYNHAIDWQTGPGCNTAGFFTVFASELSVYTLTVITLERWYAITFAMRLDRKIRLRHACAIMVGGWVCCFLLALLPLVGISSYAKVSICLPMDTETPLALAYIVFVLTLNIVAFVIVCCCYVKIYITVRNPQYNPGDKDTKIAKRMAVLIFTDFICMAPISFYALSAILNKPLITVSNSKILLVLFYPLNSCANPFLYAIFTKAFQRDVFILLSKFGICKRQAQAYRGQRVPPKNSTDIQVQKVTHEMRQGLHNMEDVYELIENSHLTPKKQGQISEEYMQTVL
M-phase phosphoprotein 8 (Homo sapiens), sequence (Q99549 whole entry, looked up): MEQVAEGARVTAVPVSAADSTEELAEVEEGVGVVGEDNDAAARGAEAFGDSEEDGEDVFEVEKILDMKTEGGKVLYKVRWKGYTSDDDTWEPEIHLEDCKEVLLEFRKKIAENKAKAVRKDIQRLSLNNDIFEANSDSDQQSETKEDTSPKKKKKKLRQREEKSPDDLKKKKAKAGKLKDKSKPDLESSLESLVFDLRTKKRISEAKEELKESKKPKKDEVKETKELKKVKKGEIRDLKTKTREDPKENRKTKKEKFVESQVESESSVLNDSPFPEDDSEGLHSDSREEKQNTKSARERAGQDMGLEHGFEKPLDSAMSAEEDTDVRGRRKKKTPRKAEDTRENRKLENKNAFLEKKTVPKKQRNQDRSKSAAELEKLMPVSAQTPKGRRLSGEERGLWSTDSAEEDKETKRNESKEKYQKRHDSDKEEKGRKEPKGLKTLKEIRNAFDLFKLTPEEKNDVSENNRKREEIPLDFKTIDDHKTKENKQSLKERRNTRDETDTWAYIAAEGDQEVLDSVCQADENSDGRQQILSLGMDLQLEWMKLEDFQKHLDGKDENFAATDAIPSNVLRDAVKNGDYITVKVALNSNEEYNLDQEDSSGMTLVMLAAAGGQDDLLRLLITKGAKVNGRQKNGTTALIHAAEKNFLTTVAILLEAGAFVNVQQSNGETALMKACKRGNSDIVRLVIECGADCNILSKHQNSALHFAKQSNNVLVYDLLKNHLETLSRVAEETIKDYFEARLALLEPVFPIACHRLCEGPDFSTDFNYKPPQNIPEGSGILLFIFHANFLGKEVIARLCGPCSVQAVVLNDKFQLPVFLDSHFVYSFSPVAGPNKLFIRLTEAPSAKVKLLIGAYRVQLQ
ATPase family AAA domain-containing protein 5 (Homo sapiens), sequence (Q96QE3 whole entry, looked up, the tested form may be a part): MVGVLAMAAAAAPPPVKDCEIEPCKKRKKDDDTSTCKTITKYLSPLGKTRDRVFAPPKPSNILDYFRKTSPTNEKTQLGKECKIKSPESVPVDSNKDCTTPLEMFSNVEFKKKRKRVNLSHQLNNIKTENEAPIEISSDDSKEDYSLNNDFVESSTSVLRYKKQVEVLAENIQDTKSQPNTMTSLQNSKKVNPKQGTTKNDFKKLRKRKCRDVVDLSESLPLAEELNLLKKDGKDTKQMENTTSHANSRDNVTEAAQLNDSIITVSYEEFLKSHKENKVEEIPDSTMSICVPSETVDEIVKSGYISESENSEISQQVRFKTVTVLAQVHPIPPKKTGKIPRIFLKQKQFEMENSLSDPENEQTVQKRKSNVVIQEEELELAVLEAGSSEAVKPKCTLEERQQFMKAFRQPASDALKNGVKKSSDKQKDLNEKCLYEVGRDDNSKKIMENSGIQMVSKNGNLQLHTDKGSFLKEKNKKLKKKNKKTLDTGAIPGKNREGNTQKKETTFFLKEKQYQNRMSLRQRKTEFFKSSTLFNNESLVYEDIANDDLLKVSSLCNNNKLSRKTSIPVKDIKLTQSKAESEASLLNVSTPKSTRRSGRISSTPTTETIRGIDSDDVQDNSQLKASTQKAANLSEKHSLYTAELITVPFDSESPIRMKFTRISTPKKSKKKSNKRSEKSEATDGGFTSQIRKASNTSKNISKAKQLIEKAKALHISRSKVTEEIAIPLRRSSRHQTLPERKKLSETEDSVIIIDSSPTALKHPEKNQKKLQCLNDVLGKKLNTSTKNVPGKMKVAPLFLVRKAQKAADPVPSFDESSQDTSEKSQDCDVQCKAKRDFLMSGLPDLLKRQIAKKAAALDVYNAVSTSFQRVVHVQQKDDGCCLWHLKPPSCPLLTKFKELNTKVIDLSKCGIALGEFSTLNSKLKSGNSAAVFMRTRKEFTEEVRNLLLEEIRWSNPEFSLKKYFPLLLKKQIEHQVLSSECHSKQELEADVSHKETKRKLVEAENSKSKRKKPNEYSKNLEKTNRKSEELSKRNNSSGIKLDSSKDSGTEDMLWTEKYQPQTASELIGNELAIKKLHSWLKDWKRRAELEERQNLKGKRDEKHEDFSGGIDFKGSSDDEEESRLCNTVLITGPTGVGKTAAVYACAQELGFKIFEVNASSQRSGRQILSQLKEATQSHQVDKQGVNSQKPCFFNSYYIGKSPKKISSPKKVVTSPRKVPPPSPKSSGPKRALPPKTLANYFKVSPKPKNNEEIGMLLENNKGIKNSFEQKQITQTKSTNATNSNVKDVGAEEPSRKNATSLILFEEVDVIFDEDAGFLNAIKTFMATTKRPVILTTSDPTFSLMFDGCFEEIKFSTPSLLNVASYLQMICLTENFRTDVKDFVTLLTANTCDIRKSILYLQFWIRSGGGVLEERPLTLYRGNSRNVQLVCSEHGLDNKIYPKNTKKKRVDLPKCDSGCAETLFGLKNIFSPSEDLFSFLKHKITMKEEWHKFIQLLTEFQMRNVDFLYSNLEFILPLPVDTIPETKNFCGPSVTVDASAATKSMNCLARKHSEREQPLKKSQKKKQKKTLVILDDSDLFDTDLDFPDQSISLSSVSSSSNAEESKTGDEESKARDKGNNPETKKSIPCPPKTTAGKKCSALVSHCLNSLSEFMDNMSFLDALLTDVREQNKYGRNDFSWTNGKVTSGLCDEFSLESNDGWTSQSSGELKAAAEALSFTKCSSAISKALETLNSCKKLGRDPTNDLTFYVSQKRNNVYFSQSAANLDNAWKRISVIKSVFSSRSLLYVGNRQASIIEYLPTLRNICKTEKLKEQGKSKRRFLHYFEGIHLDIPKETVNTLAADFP
Phosphoglycerate kinase, glycosomal (Trypanosoma brucei brucei), sequence (P07378 whole entry, looked up): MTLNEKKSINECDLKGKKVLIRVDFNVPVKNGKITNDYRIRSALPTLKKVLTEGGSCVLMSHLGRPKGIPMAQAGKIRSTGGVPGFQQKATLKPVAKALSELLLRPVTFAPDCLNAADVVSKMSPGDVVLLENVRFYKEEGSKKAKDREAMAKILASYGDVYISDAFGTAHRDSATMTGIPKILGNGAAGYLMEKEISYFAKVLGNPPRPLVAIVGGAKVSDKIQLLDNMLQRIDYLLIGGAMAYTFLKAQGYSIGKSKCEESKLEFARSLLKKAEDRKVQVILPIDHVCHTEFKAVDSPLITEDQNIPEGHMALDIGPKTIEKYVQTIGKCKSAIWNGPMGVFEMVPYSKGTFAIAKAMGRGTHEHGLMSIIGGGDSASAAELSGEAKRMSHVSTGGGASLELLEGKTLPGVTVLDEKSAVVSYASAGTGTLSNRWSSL
Chromobox protein homolog 1 (Homo sapiens), sequence (P83916 whole entry, looked up): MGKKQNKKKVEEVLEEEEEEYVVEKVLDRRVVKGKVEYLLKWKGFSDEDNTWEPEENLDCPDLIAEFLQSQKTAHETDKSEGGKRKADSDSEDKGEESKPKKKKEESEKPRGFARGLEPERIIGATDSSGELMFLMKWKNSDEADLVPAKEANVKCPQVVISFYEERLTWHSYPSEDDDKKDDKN
Peptidyl-prolyl cis-trans isomerase NIMA-interacting 1 (Homo sapiens), sequence (Q13526 whole entry, looked up): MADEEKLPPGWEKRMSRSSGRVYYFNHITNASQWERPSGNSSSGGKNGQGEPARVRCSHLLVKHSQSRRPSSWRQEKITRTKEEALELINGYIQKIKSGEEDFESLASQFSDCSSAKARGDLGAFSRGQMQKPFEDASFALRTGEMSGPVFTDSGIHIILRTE
Methanococcus maripaludis chaperonin (MmCpn), sequence (Q6LX38 1-543): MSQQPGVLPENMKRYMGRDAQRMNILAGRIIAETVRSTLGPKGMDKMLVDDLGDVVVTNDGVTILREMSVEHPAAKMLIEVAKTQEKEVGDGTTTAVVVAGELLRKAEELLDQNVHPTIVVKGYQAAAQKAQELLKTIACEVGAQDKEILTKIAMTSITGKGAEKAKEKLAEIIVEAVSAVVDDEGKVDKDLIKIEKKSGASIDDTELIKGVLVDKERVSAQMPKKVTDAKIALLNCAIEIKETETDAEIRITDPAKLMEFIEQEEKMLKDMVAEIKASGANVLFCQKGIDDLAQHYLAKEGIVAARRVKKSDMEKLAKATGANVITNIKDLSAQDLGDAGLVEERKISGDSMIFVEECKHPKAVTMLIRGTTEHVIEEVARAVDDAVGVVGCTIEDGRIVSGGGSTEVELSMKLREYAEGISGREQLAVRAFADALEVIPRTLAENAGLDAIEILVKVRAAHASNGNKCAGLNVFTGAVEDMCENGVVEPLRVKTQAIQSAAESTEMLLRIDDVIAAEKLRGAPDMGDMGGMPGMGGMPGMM

As to `CC(C)c1cccc(C(C)C)c1O`, the Potency entry in experiment [1], in experiment [2] and in experiment [6] was “inactive” throughout. The molecule was classed as inactive in experiment [3], in [4], in experiment [5], in [7], in experiment [8] and in experiment [9]. The molecule was classed as inactive in experiment [11], in experiment [12], in [13], in [14], in experiment [15] and in experiment [16]. The call in experiment [17] was inactive. In [10], the activation is -6.88% (inactive). Further, the viability change in experiment [11] is 0.059%.
With `NC(=O)CC[C@@H]1NC(=O)[C@H](Cc2ccccc2)NC(=O)[C@H](Cc2ccc(O)cc2)NC(=O)[C@@H](N)CSSC[C@@H](C(=O)N2CCC[C@H]2C(=O)N[C@@H](CCCN=C(N)N)C(=O)NCC(N)=O)NC(=O)[C@H](CC(N)=O)NC1=O`, in experiment [18], the outcome was inactive.
As for `Cc1nnc(SCC2=C(C(=O)O)N3C(=O)[C@@H](NC(=O)Cn4cnnn4)[C@H]3SC2)s1`, in experiment [1], the Potency result was “inactive”.
In the case of `COc1ccc2c(c1OC)C(=O)O[C@H]2[C@@H]1c2cc3c(cc2CCN1C)OCO3`, the Potency result in experiment [1], in experiment [2] and in experiment [6] was “inactive” each time. Moreover, the outcome in [3], in experiment [5], in experiment [7], in [19], in experiment [8] and in experiment [9] was inactive. Moreover, the outcome in experiment [11], in experiment [13], in experiment [14], in experiment [15], in experiment [16] and in [17] was inactive. In experiment [11], this molecule had a viability change of 5.02%.
As for `Clc1ccc2c(c1)C(c1ccccc1)=NCc1nncn1-2`, in experiment [18], the outcome was inactive.
For the molecule `C=C(C)[C@H]1CN[C@H](C(=O)O)[C@H]1CC(=O)O`, the Potency entry in [1], in experiment [2] and in [6] was “inactive” throughout. Also, the molecule was classed as inactive in [3], in [4], in experiment [5], in experiment [7], in experiment [19] and in experiment [18]. Further, the call in experiment [8], in [9], in experiment [11], in experiment [12], in experiment [13] and in experiment [14] was inactive. In addition, the call in [15], in experiment [16] and in experiment [17] was inactive. Further, the activation in [10] is 1.12% (inactive). This molecule also showed a viability change in experiment [11] of 1.68%.
For `O=C1Nc2ccc(Cl)cc2C(c2ccccc2Cl)=NC1O` (stereo not drawn), the outcome in experiment [18] was inactive.
With `CCC1(c2ccc(N)cc2)CCC(=O)NC1=O` (stereo not drawn), the Potency result in [1], in [2] and in [6] was “inactive” each time. The call in experiment [3], in experiment [4], in [7], in [19], in experiment [8] and in experiment [9] was inactive. Besides, the outcome in experiment [11], in experiment [12], in experiment [13], in experiment [15], in experiment [16] and in experiment [17] was inactive. Also, the activation in [10] was 1.56% (inactive). The same molecule showed a viability change in [11] of 1.18%.
Take `CC[N+](CC)(CC)CCOc1cccc(OCC[N+](CC)(CC)CC)c1OCC[N+](CC)(CC)CC`: in experiment [1], the Potency was 13.4 µM (active). For the same molecule, the call in [17] was inactive.
In the case of `CC(C)=CC1C(C(=O)OCN2C(=O)C3=C(CCCC3)C2=O)C1(C)C` (stereo not drawn), the molecule was classed as inactive in experiment [18].
